Measurements taken from the supplement of paper PMC10849652.
About 7,900 targets were measured; listed, in parts, are those with a hit and a random draw of the rest. About 0.6% of all pairs of compound and target were hits. A number with no mark means an inactive call.

Experiments:
Test in all cases: log2 fold change, soluble protein after heating vs DMSO (PISA); higher = thermal stabilisation; K562 cells, 10 uM, 30 min; active = over 0.2 and 3.5 SD of the protein, either way, in both replicates (recomputed)
[1] = compound: CS(=O)(=O)c1ccc(-c2cnc(N)c(C(=O)Nc3ccccc3)n2)cc1
Procedure, shortened: (§1)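 Quantification of soluble protein used TMTpro 16plex LC-MS/MS, with channel sums equalised. Samples were the supernatant after 21,000xg for 90 min of pooled aliquots from K562 cells (2×10^6 cells/mL) treated with 10 μM compound for 30 min, heated for 3 min over 48°C-58°C, and extracted in PBS with 0.5% NP-40 at 4°C. Values, from duplicates, describe thermal stability against control samples on a log2 fold-change scale.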

[2] = compound: C[C@@H](Oc1cc(-c2cnn(C3CCNCC3)c2)cnc1N)c1c(Cl)ccc(F)c1Cl [crizotinib]
Procedure, shortened: as §1

[3] = compound: C[C@H](C1=CC=C(C=C1)C(=O)NC2=C3C=CNC3=NC=C2)N
Procedure, shortened: as §1

[4] = compound: C[C@H](Nc1ncnc2nc[nH]c12)c1cc2cccc(Cl)c2c(=O)n1-c1ccccc1 [duvelisib]
Procedure, shortened: as §1

[5] = compound: Cc1cc(Nc2cc(N3CCN(C)CC3)nc(Sc3ccc(NC(=O)C4CC4)cc3)n2)n[nH]1 [tozasertib]
Procedure, shortened: as §1

[6] = compound: Cc1cc(SCc2sc(-c3ccc(C(F)(F)F)cc3)nc2C)ccc1OCC(=O)O
Procedure, shortened: as §1

[7] = compound: Cc1ccc(-n2nc(C(C)(C)C)cc2NC(=O)Nc2ccc(OCCN3CCOCC3)c3ccccc23)cc1 [doramapimod]
Procedure, shortened: as §1

[8] = compound: Cc1ccc(C(=O)N(CCCN)[C@@H](c2nc3cc(Cl)ccc3c(=O)n2Cc2ccccc2)C(C)C)cc1 [ispinesib]
Procedure, shortened: as §1

[9] = compound: Cc1ccc(NC(=O)c2ccc(CN3CC[C@H](N(C)C)C3)c(C(F)(F)F)c2)cc1Nc1nccc(-c2cncnc2)n1 [bafetinib]
Procedure, shortened: as §1

[10] = compound: Cc1cn(-c2cc(NC(=O)c3ccc(C)c(Nc4nccc(-c5cccnc5)n4)c3)cc(C(F)(F)F)c2)cn1 [nilotinib]
Procedure, shortened: as §1

[11] = compound: Cc1nc(Nc2n[nH]c3c2CN(C(=O)N[C@H](CN(C)C)c2ccccc2)C3(C)C)c2sccc2n1
Procedure, shortened: as §1

[12] = compound: Cc1nc(Nc2ncc(C(=O)Nc3c(C)cccc3Cl)s2)cc(N2CCN(CCO)CC2)n1 [dasatinib]
Procedure, shortened: as §1

[13] = compound: Cc1ncc(-c2ccnc(Nc3ccc(S(C)(=O)=O)cc3)n2)n1C(C)C
Procedure, shortened: as §1

[14] = compound: Cn1cc(-c2ccc3c(c2)CCN3C(=O)Cc2cccc(C(F)(F)F)c2)c2c(N)ncnc21
Procedure, shortened: as §1

[15] = compound: Cn1cc(-c2ccc3nnc(C(F)(F)c4ccc5ncccc5c4)n3n2)cn1
Procedure, shortened: as §1

[16] = compound: Cn1cncc1[C@@](N)(c1ccc(Cl)cc1)c1ccc2c(c1)c(-c1cccc(Cl)c1)cc(=O)n2C [tipifarnib]
Procedure, shortened: as §1

[17] = compound: FC(F)(F)c1ccc(/C=C/c2nc(COc3ccc(CCCCn4ccnn4)cc3)co2)cc1 [mubritinib]
Procedure, shortened: as §1

[18] = compound: C[C@@H]1COCCN1C2=NC(=NC(=C2)C3(CC3)S(=O)(=O)C)C4=C5C=CNC5=CC=C4
Procedure, shortened: as §1

[19] = compound: Cc1cc(Nc2cc(CN3CCOCC3)c3nc(C)c(Cc4ccc(Cl)cc4F)n3n2)n[nH]1 [gandotinib]
Procedure, shortened: as §1

[20] = compound: Cc1cccc(CC(=O)N2CCc3c2ccc(-c2cn(C)c4ncnc(N)c24)c3F)n1
Procedure, shortened: as §1

UniProt Q9NS93, sequence (Q9NS93 whole entry, looked up): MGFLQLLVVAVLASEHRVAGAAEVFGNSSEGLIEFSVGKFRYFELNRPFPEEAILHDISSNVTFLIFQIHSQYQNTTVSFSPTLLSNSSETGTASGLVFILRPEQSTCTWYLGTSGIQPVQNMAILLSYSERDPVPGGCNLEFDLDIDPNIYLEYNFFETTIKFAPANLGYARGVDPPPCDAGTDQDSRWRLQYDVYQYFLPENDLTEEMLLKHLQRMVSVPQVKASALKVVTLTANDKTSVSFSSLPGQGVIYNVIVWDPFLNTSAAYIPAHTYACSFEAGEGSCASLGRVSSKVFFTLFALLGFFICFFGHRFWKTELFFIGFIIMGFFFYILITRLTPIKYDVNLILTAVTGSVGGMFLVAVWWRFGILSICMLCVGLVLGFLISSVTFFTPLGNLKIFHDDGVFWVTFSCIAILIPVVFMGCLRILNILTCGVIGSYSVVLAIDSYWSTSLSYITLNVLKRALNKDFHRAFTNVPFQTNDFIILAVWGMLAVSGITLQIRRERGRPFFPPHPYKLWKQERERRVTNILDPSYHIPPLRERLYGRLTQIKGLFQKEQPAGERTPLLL
UniProt O95359, sequence (O95359 whole entry, looked up): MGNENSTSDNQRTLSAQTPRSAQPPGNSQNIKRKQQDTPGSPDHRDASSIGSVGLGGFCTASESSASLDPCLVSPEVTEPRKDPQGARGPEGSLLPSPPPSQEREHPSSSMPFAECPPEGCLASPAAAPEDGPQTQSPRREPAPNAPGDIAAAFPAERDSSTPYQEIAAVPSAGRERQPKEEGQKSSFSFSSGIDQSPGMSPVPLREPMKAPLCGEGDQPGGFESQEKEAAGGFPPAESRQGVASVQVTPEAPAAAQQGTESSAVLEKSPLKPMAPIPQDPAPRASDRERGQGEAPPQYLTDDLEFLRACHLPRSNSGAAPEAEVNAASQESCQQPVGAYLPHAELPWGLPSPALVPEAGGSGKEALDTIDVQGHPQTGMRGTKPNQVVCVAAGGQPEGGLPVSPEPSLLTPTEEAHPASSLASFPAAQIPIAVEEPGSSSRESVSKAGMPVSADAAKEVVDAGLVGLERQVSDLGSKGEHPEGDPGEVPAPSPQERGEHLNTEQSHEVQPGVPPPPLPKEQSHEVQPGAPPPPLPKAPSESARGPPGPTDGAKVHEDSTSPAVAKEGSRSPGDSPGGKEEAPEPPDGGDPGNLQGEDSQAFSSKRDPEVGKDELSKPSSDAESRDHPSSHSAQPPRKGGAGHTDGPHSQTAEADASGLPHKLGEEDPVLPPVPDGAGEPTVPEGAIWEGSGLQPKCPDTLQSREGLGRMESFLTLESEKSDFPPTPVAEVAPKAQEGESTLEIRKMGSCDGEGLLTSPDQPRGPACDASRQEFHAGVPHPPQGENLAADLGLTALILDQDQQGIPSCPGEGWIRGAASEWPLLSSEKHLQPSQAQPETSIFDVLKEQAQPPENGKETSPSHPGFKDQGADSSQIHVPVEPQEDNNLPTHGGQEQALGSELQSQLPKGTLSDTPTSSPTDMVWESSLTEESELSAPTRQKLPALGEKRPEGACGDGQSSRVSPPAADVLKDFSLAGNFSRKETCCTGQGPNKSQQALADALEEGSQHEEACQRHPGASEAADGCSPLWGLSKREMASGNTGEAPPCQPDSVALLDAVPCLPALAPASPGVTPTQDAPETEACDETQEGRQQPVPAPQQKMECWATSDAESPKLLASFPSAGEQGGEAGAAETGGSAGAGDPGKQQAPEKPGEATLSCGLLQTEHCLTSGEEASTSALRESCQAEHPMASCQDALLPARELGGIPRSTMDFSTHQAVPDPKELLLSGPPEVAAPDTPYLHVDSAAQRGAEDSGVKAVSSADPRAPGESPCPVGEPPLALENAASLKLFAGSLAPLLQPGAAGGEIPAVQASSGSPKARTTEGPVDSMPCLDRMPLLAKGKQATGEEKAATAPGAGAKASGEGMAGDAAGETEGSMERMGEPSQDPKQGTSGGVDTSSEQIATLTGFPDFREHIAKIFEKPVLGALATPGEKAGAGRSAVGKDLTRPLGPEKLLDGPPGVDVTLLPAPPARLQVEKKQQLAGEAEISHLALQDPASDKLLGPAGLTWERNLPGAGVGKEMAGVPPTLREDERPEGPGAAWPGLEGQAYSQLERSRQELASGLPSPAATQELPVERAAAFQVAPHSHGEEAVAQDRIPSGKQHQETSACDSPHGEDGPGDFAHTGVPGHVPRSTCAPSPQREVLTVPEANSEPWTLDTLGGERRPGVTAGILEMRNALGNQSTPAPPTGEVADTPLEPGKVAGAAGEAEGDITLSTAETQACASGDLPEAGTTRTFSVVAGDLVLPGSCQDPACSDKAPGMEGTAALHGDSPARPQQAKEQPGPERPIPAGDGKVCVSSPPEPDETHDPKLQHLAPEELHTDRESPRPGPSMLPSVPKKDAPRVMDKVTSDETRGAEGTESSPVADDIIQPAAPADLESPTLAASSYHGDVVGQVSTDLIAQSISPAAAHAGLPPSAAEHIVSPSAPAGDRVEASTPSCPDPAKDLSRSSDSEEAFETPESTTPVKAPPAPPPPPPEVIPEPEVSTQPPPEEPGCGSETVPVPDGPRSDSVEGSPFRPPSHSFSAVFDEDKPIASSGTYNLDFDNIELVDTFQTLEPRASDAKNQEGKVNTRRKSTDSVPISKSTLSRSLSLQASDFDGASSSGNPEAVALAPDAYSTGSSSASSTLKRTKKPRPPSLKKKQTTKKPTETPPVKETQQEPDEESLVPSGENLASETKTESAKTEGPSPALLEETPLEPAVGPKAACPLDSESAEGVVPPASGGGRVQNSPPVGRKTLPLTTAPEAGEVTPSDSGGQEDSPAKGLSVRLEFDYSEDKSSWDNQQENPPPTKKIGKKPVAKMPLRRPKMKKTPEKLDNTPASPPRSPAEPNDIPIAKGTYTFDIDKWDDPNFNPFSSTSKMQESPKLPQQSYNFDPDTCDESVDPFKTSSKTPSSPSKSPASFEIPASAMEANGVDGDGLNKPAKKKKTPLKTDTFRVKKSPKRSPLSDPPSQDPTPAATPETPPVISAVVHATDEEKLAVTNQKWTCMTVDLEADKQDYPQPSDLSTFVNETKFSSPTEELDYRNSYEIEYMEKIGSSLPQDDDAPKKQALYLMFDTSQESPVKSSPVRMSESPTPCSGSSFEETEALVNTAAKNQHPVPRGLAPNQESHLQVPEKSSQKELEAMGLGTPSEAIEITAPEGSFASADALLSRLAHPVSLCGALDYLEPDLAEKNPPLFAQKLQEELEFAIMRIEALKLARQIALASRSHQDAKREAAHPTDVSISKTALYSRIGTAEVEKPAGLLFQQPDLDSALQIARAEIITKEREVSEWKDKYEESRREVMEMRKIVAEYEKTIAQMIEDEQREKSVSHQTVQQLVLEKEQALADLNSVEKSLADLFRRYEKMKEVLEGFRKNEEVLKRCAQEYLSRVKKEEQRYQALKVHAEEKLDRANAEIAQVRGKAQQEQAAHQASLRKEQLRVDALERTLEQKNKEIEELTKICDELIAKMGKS
UniProt Q12824, sequence (Q12824 whole entry, looked up): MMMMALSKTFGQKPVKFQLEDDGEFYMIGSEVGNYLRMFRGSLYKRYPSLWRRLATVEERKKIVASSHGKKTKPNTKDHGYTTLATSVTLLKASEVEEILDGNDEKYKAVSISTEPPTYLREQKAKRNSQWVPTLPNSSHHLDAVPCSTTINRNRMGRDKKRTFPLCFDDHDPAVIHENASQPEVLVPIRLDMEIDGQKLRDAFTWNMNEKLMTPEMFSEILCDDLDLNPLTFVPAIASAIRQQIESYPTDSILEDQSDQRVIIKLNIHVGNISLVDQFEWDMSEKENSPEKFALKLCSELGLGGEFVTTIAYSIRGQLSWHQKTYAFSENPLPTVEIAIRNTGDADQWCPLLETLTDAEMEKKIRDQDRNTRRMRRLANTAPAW
UniProt Q9H5L6, sequence (Q9H5L6 whole entry, looked up): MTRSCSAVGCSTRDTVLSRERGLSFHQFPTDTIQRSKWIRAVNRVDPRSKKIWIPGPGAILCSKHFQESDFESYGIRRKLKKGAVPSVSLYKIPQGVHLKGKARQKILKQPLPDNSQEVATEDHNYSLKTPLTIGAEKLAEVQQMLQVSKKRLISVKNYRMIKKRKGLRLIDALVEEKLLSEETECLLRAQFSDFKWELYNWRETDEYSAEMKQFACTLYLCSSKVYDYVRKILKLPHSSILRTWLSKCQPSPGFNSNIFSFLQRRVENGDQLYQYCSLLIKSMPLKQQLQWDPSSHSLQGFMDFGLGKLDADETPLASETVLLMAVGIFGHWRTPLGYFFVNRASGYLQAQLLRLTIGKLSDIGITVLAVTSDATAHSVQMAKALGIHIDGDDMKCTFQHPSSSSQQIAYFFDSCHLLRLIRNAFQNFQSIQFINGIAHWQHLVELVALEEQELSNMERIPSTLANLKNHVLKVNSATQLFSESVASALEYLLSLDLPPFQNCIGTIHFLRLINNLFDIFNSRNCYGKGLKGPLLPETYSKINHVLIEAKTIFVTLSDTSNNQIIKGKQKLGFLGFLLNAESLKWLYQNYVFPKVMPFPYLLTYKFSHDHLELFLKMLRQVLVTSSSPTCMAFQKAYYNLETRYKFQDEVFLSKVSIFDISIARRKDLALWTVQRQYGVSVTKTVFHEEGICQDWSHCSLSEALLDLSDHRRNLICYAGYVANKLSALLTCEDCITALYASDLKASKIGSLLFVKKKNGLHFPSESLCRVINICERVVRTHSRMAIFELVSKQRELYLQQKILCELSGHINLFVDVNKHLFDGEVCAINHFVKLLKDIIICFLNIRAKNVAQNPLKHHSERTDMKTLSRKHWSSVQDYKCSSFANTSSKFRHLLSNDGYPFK
UniProt Q9Y5J6, sequence (Q9Y5J6 whole entry, looked up): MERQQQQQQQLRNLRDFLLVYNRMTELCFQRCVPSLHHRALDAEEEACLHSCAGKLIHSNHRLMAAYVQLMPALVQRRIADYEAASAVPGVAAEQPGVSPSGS

Row | Target | log2 fold change [1] | log2 fold change [2] | log2 fold change [3] | log2 fold change [4] | log2 fold change [5] | log2 fold change [6] | log2 fold change [7] | log2 fold change [8] | log2 fold change [9] | log2 fold change [10] | log2 fold change [11] | log2 fold change [12] | log2 fold change [13] | log2 fold change [14] | log2 fold change [15] | log2 fold change [16] | log2 fold change [17] | log2 fold change [18] | log2 fold change [19] | log2 fold change [20]
1 | TM7SF3 (UniProt Q9NS93) | -0.01 | -0.432 (active) | -0.216 | 0.007 | -0.054 | -0.003 | 0.052 | -0.343 (active) | -0.147 | -0.004 | 0.005 | 0.005 | -0.029 | -0.034 | 0.034 | 0.019 | 0.147 |  |  | 
2 | STK17B (UniProt O94768) |  | -0.227 |  |  |  |  | -0.085 |  | 0.024 |  |  |  |  |  |  |  |  |  |  | 
3 | SNRK (UniProt Q9NRH2) | 0.008 | -0.026 |  | -0.162 |  | -0.067 | 0.001 |  |  |  |  | -0.061 |  |  |  | -0.079 |  |  |  | 
4 | SPIRE1 (UniProt Q08AE8) |  | -0.105 | 0.087 |  | -0.052 |  | 0.096 | -0.073 | -0.06 | 0.007 | 0.063 |  | -0.046 | -0.155 | -0.026 |  | 0.098 | -0.324 | 0.344 | -0.194
5 | SLC39A11 (UniProt Q8N1S5) | 0.121 | 0.109 | -0.066 | -0.085 | 0.116 | -0.126 | 0.009 | 0.085 | -0.13 | -0.028 | 0.001 | 0.058 | 0.248 | 0.128 | 0.002 | 0.048 | -0.005 |  | 0.271 | -0.043
6 | SLC35F6 (UniProt Q8N357) | -0.247 |  | 0.076 | -0.049 | 0.034 | -0.219 |  | -0.083 | -0.208 | -0.037 | -0.13 | 0.078 | 0.143 | 0.049 | 0.052 | 0.01 | 0.072 | 0.021 |  | 
7 | TIMM10B (UniProt Q9Y5J6) | 0.107 |  | 0.031 | 0.308 | -0.114 | -0.161 |  | 0.077 | 0.4 | 0.006 | -0.04 | 0.138 | -0.052 | 0.01 | 0.224 | -0.001 | 0.065 | 0.129 | 0.087 | -0.138
8 | TACC2 (UniProt O95359) | -0.045 |  | -0.013 | 0.058 | 0.056 | -0.005 |  | 0.145 | -0.044 | 0.027 | 0.073 | 0.059 | 0.008 | -0.001 | -0.003 | 0.029 | -0.006 |  | -0.154 | 0.011
9 | SMPD4 isoform 2 (UniProt Q9NXE4) |  | -0.21 | -0.061 | 0.069 | -0.163 | 0.09 | 0.027 |  | -0.026 |  |  | -0.285 |  | 0.09 |  | -0.111 | 0.108 |  | -0.263 | 0.151
10 | SLC9A6 isoform 3 (UniProt Q92581) |  |  | -0.018 | -0.001 | -0.126 | -0.137 |  |  | -0.096 |  |  | 0.065 |  | 0.048 |  | 0.028 |  |  |  | 
11 | TCOF1 isoform 6 (UniProt Q13428) | -0.07 | 0.032 | -0.025 |  | -0.008 |  | -0.068 | -0.122 | 0.137 | -0.102 | 0.14 |  | -0.033 | 0.07 | -0.061 |  | -0.091 |  |  | 
12 | SLC8B1 (UniProt Q6J4K2) |  | -0.793 (active) | 0.129 | 0.196 |  | -0.073 | 0.046 | -0.477 (active) | -0.149 |  |  | -0.012 |  | -0.019 | 0.103 | 0.058 |  |  | -0.053 | 0.006
13 | THAP9 (UniProt Q9H5L6) |  | -0.004 | -0.105 | 0.168 |  | -0.245 | 0.041 | -0.21 | 0.191 | 0.03 | -0.009 | -0.082 | -0.04 | 0.119 | 0.072 |  | 0.17 |  |  | 
14 | TMBIM1 (UniProt Q969X1) | -0.03 |  | 0.274 | 0.042 | -0.154 | -0.026 |  | 0.303 | 0.068 | 0.168 | -0.044 | -0.01 | 0.149 | -0.06 | -0.105 | -0.318 | 0.025 | -0.043 | -0.017 | -0.07
15 | SMARCB1 (UniProt Q12824) | 0.024 | -0.128 | 0.284 | 0.241 | 0.252 | 0.097 | 0.049 |  |  |  |  | -0.059 |  | -0.122 |  |  |  |  | 0.49 | -0.277
16 | TBC1D2 (UniProt Q9BYX2) |  |  |  |  |  |  |  |  |  |  |  |  |  |  |  |  | -0.085 | 0.064 | -0.04 | 0.213
17 | SP2 (UniProt Q02086) | -0.14 | 0.083 |  | -0.08 |  | 0.125 | -0.06 |  |  |  |  | 0.001 |  |  |  |  |  |  |  | 
18 | SLC46A1 (UniProt Q96NT5) |  |  | -0.047 |  | 0.035 |  |  |  |  |  |  |  |  | -0.119 |  |  |  |  | -0.006 | -0.016
